Assay results taken from PubChem BioAssay.
Active and inactive are the calls of the source. Unless noted, no rule for the calls is given here.

Key:
[1] = A549 cell viability effects, profiling panel, calcein-AM fluorescence, 48 h, basal (AID 1162); settings: higher = more signal; also: test concentration not given here
[2] = adipocyte viability effects, profiling panel, cell-based, 3T3-L1 adipocytes, calcein-AM fluorescence, 48 h, basal (AID 1163); settings: 3T3-L1 adipocytes viability, higher = more signal; also: test concentration not given here
[3] = HepG2 cell viability effects, profiling panel, calcein-AM fluorescence, 48 h, basal (AID 1164); settings: higher = more signal; also: test concentration not given here
[4] = MM1S cell viability effects, profiling panel, calcein-AM fluorescence, 48 h, basal (AID 1165); settings: higher = more signal;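 also: viability of MM1S multiple myeloma cells under basal unstimulated conditions; test concentration not given here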
[5] = basal RPMI8226 viability, no added stimulus, profiling panel, cell-based, calcein-AM fluorescence, 48 h, PK04 Diversity Set (AID 1166); settings: RPMI8226 myeloma viability, higher = more signal;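 also: cells grown under basal conditions without added stimulus; test concentration not given here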
[6] = basal HepG2 mitochondrial membrane potential changes, profiling panel, cell-based, JC-1 fluorescence, 24 h, 100 nL compound (AID 1167); settings: higher = more signal; also: test concentration not given here
[7] = basal 3T3-L1 adipocyte mitochondrial potential changes, profiling panel, cell-based, JC-1 fluorescence, 3T3-L1 adipocytes, 24 h, 100 nL compound (AID 1168); settings: JC-1 mitochondrial fluorescence, higher = more signal, called active from +8 up or from −8 down; also: test concentration not given here
[8] = basal RPMI8226 mitochondrial membrane potential changes, profiling panel, cell-based, JC-1 fluorescence, 24 h, 100 nL compound (AID 1169); settings: RPMI8226 myeloma, JC-1 mitochondrial potential fluorescence, higher = more signal; also: test concentration not given here
[9] = basal MM1S mitochondrial membrane potential changes, profiling panel, cell-based, JC-1 fluorescence, 24 h, 100 nL compound (AID 1170); settings: higher = more signal; also: test concentration not given here
[10] = A549 lung cancer cell viability effects, profiling panel, resazurin fluorescence, 24 h, PK04 Diversity Set (AID 1171); settings: higher = more signal, called active from +8 up or from −8 down; also: test concentration not given here
[11] = HepG2 liver cancer cell viability effects, profiling panel, resazurin fluorescence, 24 h, PK04 Diversity Set (AID 1172); settings: higher = more signal; also: test concentration not given here
[12] = basal S. cerevisiae growth modulation, no modifier, primary screen, OD600, strain BY4716, 24 h, basal condition (AID 1173); settings: OD600, 24 h, higher = more signal, called active from +8 up or from −8 down
[13] = MM1S myeloma cell viability, profiling panel, resazurin fluorescence, basal, 24 h, PK04 Diversity Set (AID 1174); settings: higher = more signal, called active from +8 up or from −8 down;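 also: MM1S multiple myeloma cell line; test concentration not given here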
[14] = target: Dihydroorotate dehydrogenase (quinone), mitochondrial (Plasmodium falciparum (isolate 3D7)) (UniProt Q08210); experiment: PfDHODH enzyme inhibitors, primary screen, biochemical, C-terminal His tag, absorbance 600 nm (AID 1175); settings: DCIP absorbance 600 nm, higher = more signal, called active from +8 up or from −8 down;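 also: recombinant parasite enzyme with a five histidine tag at its C terminus; test concentration not given here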
Chain of Dihydroorotate dehydrogenase (quinone), mitochondrial (Plasmodium falciparum (isolate 3D7)) (Q08210 whole entry, looked up): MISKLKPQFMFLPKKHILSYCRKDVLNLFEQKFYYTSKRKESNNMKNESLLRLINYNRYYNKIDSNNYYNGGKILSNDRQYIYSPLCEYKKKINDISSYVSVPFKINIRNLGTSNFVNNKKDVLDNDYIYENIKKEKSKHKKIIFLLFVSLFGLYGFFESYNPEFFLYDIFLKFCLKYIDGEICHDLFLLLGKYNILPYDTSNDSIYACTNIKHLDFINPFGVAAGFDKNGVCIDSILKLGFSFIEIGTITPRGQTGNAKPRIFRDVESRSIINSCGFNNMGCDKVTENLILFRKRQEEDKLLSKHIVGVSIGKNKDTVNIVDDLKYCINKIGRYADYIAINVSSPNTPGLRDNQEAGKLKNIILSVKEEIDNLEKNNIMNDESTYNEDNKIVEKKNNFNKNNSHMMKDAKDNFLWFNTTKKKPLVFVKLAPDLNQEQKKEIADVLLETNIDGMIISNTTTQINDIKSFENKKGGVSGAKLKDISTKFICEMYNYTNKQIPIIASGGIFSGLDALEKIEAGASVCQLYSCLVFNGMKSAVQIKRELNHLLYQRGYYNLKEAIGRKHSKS

[15] = P. aeruginosa biofilm formation inhibitors, primary screen, strain PAO1, LB-PBS medium, absorbance 600 nm (AID 1176); also: test concentration not given here; settings: P. aeruginosa PAO1 growth/biofilm, A600, 12 h; higher = more signal
[16] = S. cerevisiae RM11-1a growth modifiers, primary screen, strain RM11-1a, OD600, basal, 24 h (AID 1177); settings: OD600, 24 h, higher = more signal, called active from +8 up or from −8 down;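 also: cultures grown under basal conditions with no added stressor; test concentration not given here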
[17] = E. coli acrAB mutant growth effects, primary screen, E. coli filamentation inducers, strain DRC39, OD650, 24 h (AID 1178); settings: higher = more signal, called active from +8 up or from −8 down;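 also: growth measured as culture turbidity by optical density at 650 nm; test concentration not given here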
[18] = E. coli acrAB mutant growth effects, primary screen, E. coli filamentation inducers, strain DRC39, OD650, 48 h (AID 1179);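 also: screen aims at cell division blockers that make cells filament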; settings: E. coli DRC39 delta-acrAB growth, higher = more signal, called active from +8 up or from −8 down
[19] = RPMI8226 myeloma cell viability, profiling panel, resazurin fluorescence, basal, 24 h, PK04 Diversity Set (AID 1180); settings: higher = more signal;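 also: RPMI8826 multiple myeloma cell line at 5000 cells per well; test concentration not given here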
[20] = target: E3 ubiquitin-protein ligase XIAP (Homo sapiens) (UniProt P98170); experiment: XIAP binders, primary screen, biophysical, small-molecule microarray, fluorescence 635 nm (AID 1181); settings: small-molecule microarray binding, higher = more signal;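 also: score merges 667 nm emission and signal to noise over triplicate slides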
Chain of E3 ubiquitin-protein ligase XIAP (Homo sapiens) (P98170 whole entry, looked up): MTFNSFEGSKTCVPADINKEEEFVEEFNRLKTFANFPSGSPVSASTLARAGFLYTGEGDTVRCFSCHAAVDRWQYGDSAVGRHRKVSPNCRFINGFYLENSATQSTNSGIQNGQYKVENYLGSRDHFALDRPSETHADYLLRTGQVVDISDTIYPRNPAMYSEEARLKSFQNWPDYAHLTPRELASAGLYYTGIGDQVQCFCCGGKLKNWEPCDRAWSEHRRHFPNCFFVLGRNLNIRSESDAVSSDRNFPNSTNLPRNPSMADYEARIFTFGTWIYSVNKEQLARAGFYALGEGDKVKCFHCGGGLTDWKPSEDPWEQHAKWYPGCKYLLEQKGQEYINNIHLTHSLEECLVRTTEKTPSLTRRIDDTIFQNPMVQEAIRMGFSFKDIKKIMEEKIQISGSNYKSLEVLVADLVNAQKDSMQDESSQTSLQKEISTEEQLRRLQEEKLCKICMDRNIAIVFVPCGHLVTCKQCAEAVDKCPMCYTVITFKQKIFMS

Structure (SMILES)	z-score [1]	z-score [2]	z-score [3]	z-score [4]	z-score [5]	z-score [6]	z-score [7]	z-score [8]	z-score [9]	z-score [10]	z-score [11]	z-score [12]	z-score [13]	composite z-score [14]	z-score [15]	z-score [16]	z-score [17]	z-score [18]	z-score [19]	composite z-score [20]
C#CCN1[C@H](/C=C/C2CC2)[C@H](Cc2ccccc2)OC(=O)[C@@H]1Cc1ccccc1	-0.627	0.0556	-0.0365	-2.65	-2.47	1.31	-0.0709 (inactive)	-0.294	-0.719	2.37 (inactive)	0.512	0.169 (inactive)	0.214 (inactive)	-0.627 (inactive)	-0.283 (inactive)	0.0319 (inactive)	-0.463 (inactive)	-0.144 (inactive)	0.454	0.0853
C=C(/C(=C/C[C@H](OC(=O)c1ccncc1)c1ccc(OCCO)cc1)c1cc(C(=O)OC)ccc1OC)C(C)C	0.0699	1.62	-0.274	-0.158	-1.9	0.751	0.111 (inactive)	-0.143	0.503	0.827 (inactive)	0.438	-1.44 (inactive)	-0.0968 (inactive)	-1.88 (inactive)	-0.681 (inactive)	-0.517 (inactive)	-0.427 (inactive)	-0.579 (inactive)	-0.0979	-0.0095
COC(=O)[C@@]1(CCC(=O)OC(C)(C)C)N=C(c2ccc(OCCCO)cc2)O[C@H]1c1ccccc1	-1.68	0.673	-0.968	-2.83	-2.83	-2.01	-0.306 (inactive)	-1.1	0.558	-1.8 (inactive)	-0.291	-0.814 (inactive)	-1.34 (inactive)	1.27 (inactive)	0.618 (inactive)	1.47 (inactive)	-3.29 (inactive)	-0.735 (inactive)	-0.808	-0.0095
O=C1NC(=O)C2C1C=CC(C(O)C1CC=CCC1)N2Nc1ccccn1 (stereo not given)	-0.905	-0.635	1.06	0.0581	-0.362	-0.265	-0.147 (inactive)	-0.074	-0.642	-1.44 (inactive)	-1.16	1.05 (inactive)	-1.35 (inactive)	1.07 (inactive)	0.916 (inactive)	0.636 (inactive)	-0.857 (inactive)	-0.0662 (inactive)	-1.57	0.0512
CC(c1ccccc1)C(O)C1C=CC2C(=O)N(c3ccccc3)C(=O)C2N1Nc1ccccc1 (stereo not given)	-0.477	0.618	-0.645	-0.476	-0.823	-2.36	-0.266 (inactive)	-0.814	-0.547	-1.15 (inactive)	-1.45	-0.652 (inactive)	-1.4 (inactive)	-0.191 (inactive)	0.67 (inactive)	0.0166 (inactive)	-0.0789 (inactive)	-0.565 (inactive)	-1.28	0.255
[N-]=[N+]=NCc1ccccc1[C@H]1OC(c2ccc(OCCCO)cc2)=N[C@@]1(Cc1ccccc1)C(=O)N1CCCCC1	0.562	-0.359	0.505	-0.085	-0.909	0.732	-0.677 (inactive)	-0.931	-0.854	0.151 (inactive)	0.804	-1.95 (inactive)	-1.71 (inactive)	0.451 (inactive)	-0.441 (inactive)	-0.923 (inactive)	1.29 (inactive)	1.25 (inactive)	-0.941	-0.0622
[N-]=[N+]=Nc1ccccc1[C@H]1OC(c2ccc(OCCCO)cc2)=N[C@@]1(CCS(=O)(=O)c1ccccc1)C(=O)NCc1ccccc1	-0.0804	-0.337	-0.777	-0.99	-0.816	-0.337	-0.327 (inactive)	-0.929	-0.673	1.09 (inactive)	0.614	-0.008 (inactive)	-0.548 (inactive)	0.44 (inactive)	0.441 (inactive)	-0.22 (inactive)	-0.0211 (inactive)	-0.77 (inactive)	-0.129	0.0623
O=C1O[C@@H](c2ccccc2)[C@@H](c2ccccc2)N2[C@@H](c3ccccc3OCCO)[C@]3(C(=O)Nc4ccc(C#CC5(O)CCCCCC5)cc43)[C@@H](C(=O)N3CCN(c4ncccn4)CC3)[C@H]12	-0.643	1.46	0.11	-1.22	-2.29	-0.457	0.821 (inactive)	-1.04	-0.796	-0.697 (inactive)	0.0783	1.62 (inactive)	-1.18 (inactive)	0.937 (inactive)	1.94 (inactive)	4.01 (inactive)	-0.418 (inactive)	0.247 (inactive)	-0.737	0.372
C#CCN1[C@@H](Cc2ccc(O)cc2)C(=O)O[C@H](Cc2ccccc2)[C@@H]1/C=C/C1CC1	-2.82	-0.145	-3.44	-3.22	-3.96	-3.57	-0.0548 (inactive)	-1.23	-0.744	-1.01 (inactive)	-1.9	-2.19 (inactive)	-1.08 (inactive)	-0.652 (inactive)	-0.353 (inactive)	0.168 (inactive)	0.75 (inactive)	0.665 (inactive)	-1.21	0.0664
